In one assay the test system is Klebsiella pneumoniae. Particulars: Concentration 32 ug.mL-1;; ASSAY_TEST Inhibition of Bacterial Growth; detection method Absorption (OD600); MEDIA CAMHB; plate type 384well; NBS; CORNING #3640; time 18 hr.
The next assay relates to Candida albicans. The note with it: Concentration 32 ug.mL-1; ASSAY_TEST Inhibition of Fungal Growth; detection method Absorption (OD530).
The subject of another assay is Cryptococcus neoformans. Particulars: Concentration 32 ug.mL-1; ASSAY_TEST Inhibition of Fungal Growth; detection method Resazurin; Absorption (OD600-OD570); plate type 384well; NBS; CORNING #3640. (In general: The colour change of resazurin is a common sign of viable cells or microbes.)

Entries with a potency or affinity are not part of this list.

Broadly, the Inhibition is the change of the read-out against control, counted positive when it falls. `Cc1ccc(-c2ccc3nn(CC(=O)NCc4ccc(Cl)cc4)c(=O)n3n2)cc1C`: the Inhibition with Klebsiella pneumoniae is 6.14%; with Candida albicans, 6.17%; in the assay with Cryptococcus neoformans it was -11%.
In the same order, the values of `O=C(Cn1nc2c(N3CCOCC3)nccn2c1=O)NCc1cccs1` are 15.07%, 2.44% and -8.25%.
For the compound `COc1cccc(-n2ccn3c(SCC(=O)Nc4ccc(OC)c(OC)c4)nnc3c2=O)c1`, the Inhibition in the assay on Klebsiella pneumoniae is on record as 16.13%; in the assay on Candida albicans, 5.16%; in the assay with Cryptococcus neoformans, -5.69%.
Take `Cc1cc(C)cc(N(Cc2ccc(F)cc2)S(=O)(=O)c2cccn3cnnc23)c1`: the Inhibition is 7.95% in the assay with Klebsiella pneumoniae, 1.02% with Candida albicans and -10.98% in the assay on Cryptococcus neoformans.
In the same order, the values of `CCc1ccccc1Sc1nccn2c(=O)n(CC(=O)N3CCN(c4ccc(F)cc4)CC3)nc12` are 3.21%, 4.71% and -7.3%.
For the compound `CCc1ccccc1Sc1nccn2c(=O)n(CC(=O)Nc3ccc(Br)cc3)nc12`, the Inhibition with Klebsiella pneumoniae is on record as 22.46%; in the assay on Candida albicans, 14.92%; with Cryptococcus neoformans, -1.52%.
As for `CCc1nnc2c(SCC(=O)Nc3ccc(Cl)cc3)nc3ccccc3n12`, the Inhibition in the assay with Klebsiella pneumoniae is 3.4%; in the assay on Candida albicans it was 9.64%; with Cryptococcus neoformans, -3.51%.
In the same order, the values of `Cc1ccccc1Oc1nccn2c(=O)n(CC(=O)Nc3ccc(F)cc3F)nc12` are 11.95%, -0.38% and -8.47%.
On the same counts, the results for `COc1ccc(NC(=O)Cn2nc3c4cc(-c5ccc(Cl)cc5)nn4ccn3c2=O)c(OC)c1` are 16.21%, 1.15% and -23.56%.
For `COc1ccc(NC(=O)CSc2nc3ccccc3n3cnnc23)cc1OC`, the Inhibition with Klebsiella pneumoniae is on record as 13.64%; in the assay on Candida albicans, 4.39%; with Cryptococcus neoformans, -35.7%.
As to `Cc1nnc2c(S(=O)(=O)N(Cc3cccc(Cl)c3)c3ccc(F)c(F)c3)cccn12`, the values for the Inhibition with Klebsiella pneumoniae, in the assay on Candida albicans and with Cryptococcus neoformans were 3.16%, 2.06% and -7.4%, respectively.
In the case of `O=C1CCCN1c1ccc(Cn2nc3ccc(-c4ccccc4)nn3c2=O)cc1`, the results for the Inhibition in the assay with Klebsiella pneumoniae, in the assay with Candida albicans and in the assay with Cryptococcus neoformans were 10.51%, -0.02% and -12.26%, respectively.
Take `CCOc1ccc(-n2ccn3c(SCC(=O)Nc4ccc(C)c(C)c4)nnc3c2=O)cc1`: the values for the Inhibition with Klebsiella pneumoniae, with Candida albicans and in the assay on Cryptococcus neoformans were -8.39%, 2.77% and -12.45%, respectively.
For the compound `COc1cccc(-n2ccn3c(=O)n(Cc4ccc([N+](=O)[O-])cc4)nc3c2=O)c1`, the Inhibition in the assay with Klebsiella pneumoniae is on record as 8.52%; with Candida albicans it was 4.1%; in the assay with Cryptococcus neoformans it was -8.87%.
Regarding `CCCCn1c(=O)c2sccc2n2c(=O)n(CC(=O)N(C)c3ccccc3)nc12`, the Inhibition was -1.65% with Klebsiella pneumoniae, -0.48% in the assay on Candida albicans and -15.83% in the assay with Cryptococcus neoformans.
For `Cc1ccc(-c2ccc3nn(CC(=O)Nc4ccc(Br)cc4)c(=O)n3n2)cc1C`, the figures for the Inhibition with Klebsiella pneumoniae, in the assay on Candida albicans and in the assay with Cryptococcus neoformans were 12.28%, 10.19% and -18.48%, respectively.
In the same order, the values of `Cc1cc2nn(CC(=O)N3CCOCC3)c(=O)n2c(Nc2ccc(C)c(F)c2)n1` are 15.3%, 1.38% and -5.57%.
As for `Cc1ccc(-c2cc3c4nn(CC(=O)Nc5ccc6c(c5)OCO6)c(=O)n4ccn3n2)cc1C`, the Inhibition in the assay on Klebsiella pneumoniae is 2.27%; with Candida albicans, 33.95%; in the assay with Cryptococcus neoformans, -8.66%.
In the case of `COc1cccc(CN(c2ccc(C)c(F)c2)S(=O)(=O)c2ccc3nncn3c2)c1`, the values for the Inhibition in the assay on Klebsiella pneumoniae, in the assay with Candida albicans and in the assay on Cryptococcus neoformans were 1.02%, -0.35% and -8.8%, respectively.
As to `COc1cccc(Sc2nc3ccccc3n3c(=O)n(CC(=O)Nc4ccccc4)nc23)c1`, the values for the Inhibition in the assay with Klebsiella pneumoniae, with Candida albicans and in the assay with Cryptococcus neoformans were 3.34%, 1.24% and -26.53%, respectively.
On the same counts, the results for `CCOC(=O)c1ccccc1NC(=O)Cn1nc2ccc(Sc3ccc(C)cc3)nn2c1=O` are 14.69%, -1.17% and -9.49%.
`COc1ccc(Cl)cc1NC(=O)CSc1nc2ccccc2n2cnnc12`: the results for the Inhibition in the assay on Klebsiella pneumoniae, in the assay on Candida albicans and with Cryptococcus neoformans were 13.26%, 6.06% and -17.53%, respectively.
On to `Cc1cc(Nc2ccc(F)cc2)nc2nn(CCc3ccccc3)c(=O)n12`, for which the Inhibition in the assay with Klebsiella pneumoniae is given as 16.97%; in the assay with Candida albicans, 1.44%; in the assay with Cryptococcus neoformans, -10.99%.
On to `CSc1cccc(NC(=O)Cn2nc3c(Sc4cccc(F)c4)nccn3c2=O)c1`, for which the Inhibition in the assay with Klebsiella pneumoniae is listed as 0.95%; with Candida albicans, 3.02%; with Cryptococcus neoformans, -2.39%.
`Cc1ccc(Oc2nccn3c(=O)n(CC(=O)Nc4ccc(F)cc4F)nc23)cc1`: the results for the Inhibition in the assay with Klebsiella pneumoniae, with Candida albicans and in the assay on Cryptococcus neoformans were 1.97%, 0.56% and -6.68%, respectively.
As to `COc1ccc(CCn2c(=O)c3sccc3n3c(=O)n(Cc4ccccc4Cl)nc23)cc1OC`, the Inhibition in the assay on Klebsiella pneumoniae is given as 5.53%; in the assay with Candida albicans, -1.24%; in the assay with Cryptococcus neoformans, -27.91%.
As to `CCC(C)NC(=O)Cn1nc2n(Cc3ccco3)c(=O)c3sccc3n2c1=O` (centres undefined), the Inhibition is reported as 10.15% in the assay with Klebsiella pneumoniae, -0.07% in the assay with Candida albicans and -9.56% in the assay with Cryptococcus neoformans.
For the compound `Cc1ccc(Oc2nccn3c(=O)n(CC(=O)N4CCN(c5ccc(F)cc5)CC4)nc23)cc1`, the Inhibition in the assay with Klebsiella pneumoniae was 19.83%; with Candida albicans, 0.18%; in the assay on Cryptococcus neoformans, -7.7%.

Values taken from ChEMBL document CHEMBL4513146, “CO-ADD screening of Karazin Kharkiv National University (Ukraine) compounds”.
